CBX7 AlphaScr = CBX7 chromodomain binding inhibitors, primary screen, biochemical, AlphaScreen | Chromobox protein homolog 7 (Homo sapiens), O95931 | AlphaScreen His6-CBX7 / biotin-H3K27me3 peptide binding; hits give low values | normalised signal (fraction of DMSO) (test concentration not listed) | AID 1224903, 2016 | 66,000 compounds, 1.1% hits; in the data active means normalised signal below about 0.5
Target sequence (O95931 whole entry, looked up): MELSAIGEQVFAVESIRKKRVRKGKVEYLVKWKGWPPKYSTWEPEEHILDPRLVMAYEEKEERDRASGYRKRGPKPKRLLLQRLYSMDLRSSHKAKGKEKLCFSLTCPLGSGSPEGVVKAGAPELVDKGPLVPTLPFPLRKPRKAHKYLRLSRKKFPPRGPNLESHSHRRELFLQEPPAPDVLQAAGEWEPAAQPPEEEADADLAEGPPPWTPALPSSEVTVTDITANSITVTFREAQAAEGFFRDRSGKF
Hits are given with their value; - = inactive. This excerpt belongs to a sample that is enriched for hits.

SMILES | CBX7 AlphaScr
CCOc1ccc(NC(=O)N(CCN2CCOCC2)Cc2ccc3c(c2)CCCN3CC)cc1 | -
Cc1ccn2c(Nc3ccccc3)c(-c3cccnc3)nc2c1 | -
COc1cc(OC)cc(-c2nnc(NC(=O)c3ccc(S(=O)(=O)N4CCCC4)cc3)o2)c1 | -
Cc1ccc(-c2nc(Nc3cccc(Cl)c3)sc2C)cc1 | -
N#Cc1nc(COc2ccccc2Cl)oc1NCCCn1ccnc1 | 0
COc1ccc(Cl)cc1C(=O)Nc1ccc2nc(N3CCN(c4ncccn4)CC3)cc(C)c2c1 | -
CC(C)CN(CC(C)C)S(=O)(=O)c1ccc(C(=O)Nc2nnc(C3CC3)o2)cc1 | 0.0062
O=C1CC2c3ccccc3C1C1C(=O)N(c3cccnc3)C(=O)C21 (configuration not stated) | -
CC1CCC(N2CC(=O)N(C3CCCCCCC3)C(c3ccc(Cl)cc3)C2=O)CC1 (configuration not stated) | -
O=C(Nc1ccc(Br)cc1)c1nc[nH]c1C(=O)O | 0
CCCCN(C)S(=O)(=O)c1ccc(C(=O)Nc2nnc(-c3ccc(Cl)s3)o2)cc1 | -
CCOc1cc2[nH]c(=O)n(Cc3ccc(C(=O)NCc4ccccn4)cc3)c(=O)c2cc1OCC | -
Cc1cc(C)c(S(=O)(=O)Nc2cccc3cccnc23)c(C)c1 | -
O=C(O)c1cc(-c2cccc(O)c2)nc2ccccc12 | -
COc1ccc2nc(NC(=O)CSc3nccn3C)sc2c1 | -
COc1cc(OC)cc(-c2nc(-c3ccccc3)c(-c3ccc(Cl)cc3)[nH]2)c1 | -
Cc1ccc2c(c1)NC(=O)C(CC(=O)Nc1c(C)cccc1C)O2 (configuration not stated) | -
Cc1ccc(NC(=O)c2c(C)nc(Nc3nc4ccccc4o3)nc2C)cc1 | -
COc1cccc(Nc2nc(-c3ccc(-c4ccccc4)cc3)cs2)c1 | -
COc1ccc(-c2csc(Nc3ccccc3OC)n2)cc1 | -
Cc1ccc2c(c1)-c1c(cnn1CC(=O)NCCN1CCN(Cc3ccccc3)CC1)CO2 | -
CCCCc1ccc(NC(=O)C(CC(C)C)N2C(=O)c3ccccc3C2=O)cc1 (configuration not stated) | -
CC(=O)Nc1ccc(Nc2nc(-c3cc4ccccc4o3)cs2)cc1 | -
COc1cccc(-c2nc(-c3ccccc3)c(-c3cc([N+](=O)[O-])ccc3C)[nH]2)c1OC | 0.37
O=C(O)c1cccc(Nc2nc(-c3ccccn3)cs2)c1 | 0.15
SMILES | CBX7 AlphaScr
COc1ccc(-n2cnc3cc(NCc4cccc5ccccc45)ccc32)cc1 | 0.31
Oc1ccc(Nc2nc(-c3ccccn3)cs2)cc1 | 0.0014
Cc1nnc(NC(=O)c2ccc(S(=O)(=O)N3CCCC3)cc2)o1 | 0.024
O=C(CCCC1=NS(=O)(=O)c2ccccc2N1)NCc1ccc(Cl)cc1 | -
CN(Cc1ccccc1)c1oc(COc2ccc(Cl)cc2)nc1C#N | 0.48
Clc1ccc(C(c2ccc(Cl)cc2)N2CCN(CCCc3c[nH]c4ccccc34)CC2)cc1 | -
CCOCCCNC(=O)c1ccc2c(c1)ncn2-c1ccc(C(C)C)cc1 | -
CC(Nc1oc(COc2ccccc2F)nc1C#N)c1ccccc1 (configuration not stated) | -
Cc1ccccc1CN1C(=O)C(O)(CC(=O)c2ccc(Cl)cc2)c2ccccc21 (configuration not stated) | -
c1ccc2[nH]c(CSc3nc4ccccc4n3C3CCCCC3)nc2c1 | -
O=C(Nc1ccc2c(c1)OCO2)[C@H](Cc1ccccc1)N1Cc2ccccc2C1=O | 0.417
Cc1ccc(NC(=O)Cn2c(SCc3cccc(F)c3)nc3ccncc32)cc1F | -
Cc1ccc2c(c1)Oc1cc([N+](=O)[O-])cc(Oc3cccc(Cl)c3Cl)c1C(=O)N2 | 0.198
CCN(CC)S(=O)(=O)c1ccc(C(=O)Nc2nnc(-c3ccc(Cl)s3)o2)cc1 | -
CCCCNC(=O)CSCc1nc(-c2ccccc2Cl)oc1C | -
COC(=O)c1c[nH]n2c(=O)c(Cc3cccc(Cl)c3)c(C)nc12 | -
c1cncc(-c2nc3ccccn3c2Nc2ccc3c(c2)OCCO3)c1 | -
COc1ccccc1Nc1cc(C)nc2c(C)cccc12 | -
Fc1cccc(Cl)c1Cc1noc(-c2cccs2)n1 | -
COc1ccc(CCC(=O)Nc2ccc(-c3noc(-c4ccccc4OC)n3)cc2)cc1 | -
Fc1ccc(-c2nnc3ccc4ccccc4n23)cc1 | -
CCN(CC)S(=O)(=O)c1ccc(C(=O)Nc2nnc(C3CC3)o2)cc1 | 0.00295
Cc1cccc(Nc2nc3nonc3nc2Nc2cc(C)ccc2C)c1 | -
O=C(CS(=O)(=O)c1nc(-c2ccc3c(c2)OCO3)cn1-c1ccccc1)Nc1ccc(F)cc1 | -
O=C(NCc1ccccc1Cl)c1cnc2ccccn2c1=O | -
SMILES | CBX7 AlphaScr
COc1ccc(CNC(=O)c2cnn3c(C)c4c(nc23)CCCC4)cc1 | -
COc1ccc(OC)c(-c2cc(C(=O)O)c3ccccc3n2)c1 | -
Cc1nc(Nc2ccc3c(c2)OCCO3)c2c3c(sc2n1)CCCC3 | -
O=C1c2ccccc2C(Nc2ccccn2)N1Cc1ccccc1 (configuration not stated) | -
O=C(O)c1ccc(-c2nc(-c3ccc(C(=O)c4ccc(F)cc4)cc3)c(-c3ccc(F)cc3)[nH]2)cc1 | -
CCCN1CCCc2cc(CN(CCCN3CCOCC3)C(=O)Nc3ccc(OCC)cc3)ccc21 | -
O=S(=O)(NCC(Nc1ccccc1)c1ccccc1)c1ccc(Cl)cc1 (configuration not stated) | -
Cc1ccc(CNC(=O)C2CCCN(c3nnc(-n4cccc4)s3)C2)cc1 (configuration not stated) | -
Cc1ccc2c(c1)N(C(C)C(=O)NCc1ccccc1)C(=O)CO2 (configuration not stated) | -
COc1ccccc1Nc1cc(C)nc2nnnn12 | -
Cc1cc2ncn(CC(O)COc3ccc(C(C)C)cc3)c2cc1C (configuration not stated) | -
COc1ccc(OC)c2[nH]c(=O)c(CCNC(=O)CCCc3ccccc3)cc12 | -
COCCCNC(=O)C1CCN(c2nc3ccccc3[nH]2)CC1 | -
COc1cc2c(C(=O)N3CCN(Cc4ccc5c(c4)OCO5)CC3)cn(CC(C)C)c(=O)c2cc1OC | -
O=C(CNC1CCCCC1)Nc1c2c(nc3c1CCC3)CCC2 | -
O=C(Nc1nnc(-c2ccc(F)cc2)o1)c1ccc(S(=O)(=O)N2CCCC2)cc1 | 0.013
CCOc1cc2c(cc1OCC)C1C(C(=O)NCc3ccc(F)cc3)c3ccccc3C(=O)N1CC2 (configuration not stated) | -
COc1ccc(-c2nc(-c3ccccc3)c(-c3ccccc3)[nH]2)c(OC)c1 | 0.37
Cc1cccc(Nc2nc(-c3c(C)nc4ccccn34)cs2)c1 | -
CCCCN(C)S(=O)(=O)c1ccc(C(=O)Nc2ccccc2-c2nc3ccccc3o2)cc1 | -

Bioassay records as filed in PubChem BioAssay.
